Laboratory results taken from article PMC7862700, “An all-to-all approach to the identification of sequence-specific readers for epigenetic DNA modifications on cytosine”.

What was measured:
Experiment in all cases: DAPPL (digital affinity profiling via proximity ligation, sequencing); 10 mM Tris-HCl pH 7.5, 50 mM NaCl, 1 mM DTT, 4% glycerol, room temperature, 30 min; GST-TFs on glutathione beads, 16-mer random dsDNA library, 0.1% formaldehyde crosslink after washing; high values mean tight binding
Conditions in all cases: protein: recombinant; tags: N-terminal GST; dsDNA, one strand shown
ERF = target: T1, ERF (Homo sapiens, UniProt P50548 1-548)
T1 sequence: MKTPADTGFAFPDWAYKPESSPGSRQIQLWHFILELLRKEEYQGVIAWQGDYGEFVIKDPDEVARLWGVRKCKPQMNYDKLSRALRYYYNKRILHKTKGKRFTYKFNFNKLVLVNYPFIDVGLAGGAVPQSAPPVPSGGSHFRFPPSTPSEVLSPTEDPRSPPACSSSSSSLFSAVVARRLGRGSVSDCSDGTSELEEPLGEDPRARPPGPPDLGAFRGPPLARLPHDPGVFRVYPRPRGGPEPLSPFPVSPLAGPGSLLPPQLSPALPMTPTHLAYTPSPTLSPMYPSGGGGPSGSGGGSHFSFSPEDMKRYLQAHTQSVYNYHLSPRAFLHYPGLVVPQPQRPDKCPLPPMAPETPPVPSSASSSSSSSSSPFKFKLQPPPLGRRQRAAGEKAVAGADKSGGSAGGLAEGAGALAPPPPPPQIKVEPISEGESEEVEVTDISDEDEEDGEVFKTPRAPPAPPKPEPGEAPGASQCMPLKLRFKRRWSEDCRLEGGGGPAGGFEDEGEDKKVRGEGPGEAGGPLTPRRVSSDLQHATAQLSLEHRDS
Method in brief: (§1)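 Pools of DNA-barcoded human transcription factors, expressed in yeast as GST fusions on glutathione beads and combined with a tag-only sample, were incubated with 200 nmole of a 16-mer random double-stranded DNA library. Incubation took 30 min at room temperature in Tris/NaCl/DTT/glycerol buffer and was followed by washing, 0.1% formaldehyde crosslinking, proximity ligation (BsaI/T4 ligase, 1 h, 37 °C), PCR amplification and sequencing on an Illumina NextSeq500. Binding signal is the ratio of a hexamer's read frequency for a factor to its frequency for the tag-only sample.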

ETV3L = target: T2, ETV3L (Homo sapiens, UniProt Q6ZN32 1-361)
T2 sequence: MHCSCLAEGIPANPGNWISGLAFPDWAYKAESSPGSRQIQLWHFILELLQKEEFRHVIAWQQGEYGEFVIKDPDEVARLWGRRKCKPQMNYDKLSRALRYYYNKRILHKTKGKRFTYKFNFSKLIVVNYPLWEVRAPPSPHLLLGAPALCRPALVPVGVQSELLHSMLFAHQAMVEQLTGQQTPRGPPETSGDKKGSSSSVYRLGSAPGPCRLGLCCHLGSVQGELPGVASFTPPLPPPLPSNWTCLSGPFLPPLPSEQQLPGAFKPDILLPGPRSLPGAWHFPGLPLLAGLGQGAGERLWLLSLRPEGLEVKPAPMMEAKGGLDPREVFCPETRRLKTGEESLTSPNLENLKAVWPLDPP
Method in brief: as §1

ETS2 = target: T3, ETS2 (Homo sapiens, UniProt P15036 1-469)
T3 sequence: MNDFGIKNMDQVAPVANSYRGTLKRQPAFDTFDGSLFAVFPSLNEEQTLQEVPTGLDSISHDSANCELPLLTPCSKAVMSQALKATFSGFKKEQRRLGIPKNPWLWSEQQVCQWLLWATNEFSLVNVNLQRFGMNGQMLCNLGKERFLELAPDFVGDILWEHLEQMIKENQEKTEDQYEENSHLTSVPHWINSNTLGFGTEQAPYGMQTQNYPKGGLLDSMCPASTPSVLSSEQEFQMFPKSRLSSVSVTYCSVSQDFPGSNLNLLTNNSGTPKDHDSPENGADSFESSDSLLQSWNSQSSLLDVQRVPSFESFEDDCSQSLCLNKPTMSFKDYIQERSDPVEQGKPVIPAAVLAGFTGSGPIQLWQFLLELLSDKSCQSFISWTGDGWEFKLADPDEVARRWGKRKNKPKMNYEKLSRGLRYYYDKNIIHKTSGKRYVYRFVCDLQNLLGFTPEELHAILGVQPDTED
Method in brief: as §1

SPDEF = target: T4, SPDEF (Homo sapiens, UniProt O95238 1-335)
T4 sequence: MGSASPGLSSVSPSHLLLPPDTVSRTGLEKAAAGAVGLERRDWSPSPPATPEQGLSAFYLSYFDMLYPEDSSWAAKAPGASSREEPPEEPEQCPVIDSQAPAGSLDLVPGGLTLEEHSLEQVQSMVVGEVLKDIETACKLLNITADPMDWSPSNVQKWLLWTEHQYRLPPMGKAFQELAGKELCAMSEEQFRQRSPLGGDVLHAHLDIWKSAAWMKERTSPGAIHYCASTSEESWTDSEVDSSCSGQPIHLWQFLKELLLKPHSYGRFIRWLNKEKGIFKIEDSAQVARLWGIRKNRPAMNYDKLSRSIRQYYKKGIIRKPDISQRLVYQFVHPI
Method in brief: as §1

ETV7 = target: T5, ETV7 (Homo sapiens, UniProt Q9Y603 1-341)
T5 sequence: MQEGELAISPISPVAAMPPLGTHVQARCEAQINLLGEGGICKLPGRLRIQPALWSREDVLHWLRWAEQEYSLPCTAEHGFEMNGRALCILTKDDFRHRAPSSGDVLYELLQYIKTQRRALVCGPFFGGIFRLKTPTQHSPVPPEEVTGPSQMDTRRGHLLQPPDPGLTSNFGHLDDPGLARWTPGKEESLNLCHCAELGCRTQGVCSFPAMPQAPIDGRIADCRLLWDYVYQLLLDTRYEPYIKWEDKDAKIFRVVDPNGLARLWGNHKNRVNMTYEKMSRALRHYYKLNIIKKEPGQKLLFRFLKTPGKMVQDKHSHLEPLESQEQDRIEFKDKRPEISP
Method in brief: as §1

ELF5 = target: T6, ELF5 (Homo sapiens, UniProt Q9UKW6-2 1-255)
T6 sequence: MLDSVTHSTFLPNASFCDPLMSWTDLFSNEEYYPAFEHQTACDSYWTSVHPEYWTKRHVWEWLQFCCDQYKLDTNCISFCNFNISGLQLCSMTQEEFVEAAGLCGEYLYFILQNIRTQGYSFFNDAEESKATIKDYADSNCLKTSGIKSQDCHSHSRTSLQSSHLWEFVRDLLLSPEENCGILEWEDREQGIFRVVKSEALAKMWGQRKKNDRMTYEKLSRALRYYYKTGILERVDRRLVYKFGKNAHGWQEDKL
Method in brief: as §1

ETV3 = target: T7, ETV3 (Homo sapiens, UniProt P41162-2 1-143)
T7 sequence: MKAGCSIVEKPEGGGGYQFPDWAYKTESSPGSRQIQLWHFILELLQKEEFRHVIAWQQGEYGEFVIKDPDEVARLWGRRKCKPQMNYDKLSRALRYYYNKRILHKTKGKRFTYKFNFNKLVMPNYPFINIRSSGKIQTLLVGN
Method in brief: as §1

ETV6 = ETV6 (Homo sapiens, UniProt P41212 1-452)
Method in brief: as §1

ETV6, sequence (P41212 whole entry): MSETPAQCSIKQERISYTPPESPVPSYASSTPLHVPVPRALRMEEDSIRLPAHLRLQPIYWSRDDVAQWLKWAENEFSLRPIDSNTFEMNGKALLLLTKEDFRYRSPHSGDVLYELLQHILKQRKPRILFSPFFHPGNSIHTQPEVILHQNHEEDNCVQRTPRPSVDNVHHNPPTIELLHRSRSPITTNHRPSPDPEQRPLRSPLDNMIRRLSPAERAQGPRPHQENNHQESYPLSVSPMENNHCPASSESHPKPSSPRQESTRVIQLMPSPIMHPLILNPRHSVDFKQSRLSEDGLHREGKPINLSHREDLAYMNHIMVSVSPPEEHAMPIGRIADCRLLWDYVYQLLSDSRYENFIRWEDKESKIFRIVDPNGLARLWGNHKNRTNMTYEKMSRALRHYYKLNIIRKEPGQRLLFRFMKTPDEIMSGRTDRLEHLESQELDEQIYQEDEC

Sequence	binding signal (ERF)	binding signal (ETV3L)	binding signal (ETS2)	binding signal (SPDEF)	binding signal (ETV7)	binding signal (ELF5)	binding signal (ETV3)	binding signal (ETV6)
AATATG	1.07 fold enrichment (6-mer frequency, TF over GST control)	1.15 fold enrichment (6-mer frequency, TF over GST control)	1.15 fold enrichment (6-mer frequency, TF over GST control)	1.08 fold enrichment (6-mer frequency, TF over GST control)	1.21 fold enrichment (6-mer frequency, TF over GST control)	1.1 fold enrichment (6-mer frequency, TF over GST control)	1.14 fold enrichment (6-mer frequency, TF over GST control)	1.14 fold enrichment (6-mer frequency, TF over GST control)
TAGCAC	1.33 fold enrichment (6-mer frequency, TF over GST control)	1.21 fold enrichment (6-mer frequency, TF over GST control)	1.15 fold enrichment (6-mer frequency, TF over GST control)	1.14 fold enrichment (6-mer frequency, TF over GST control)	1.08 fold enrichment (6-mer frequency, TF over GST control)	1.09 fold enrichment (6-mer frequency, TF over GST control)	1.1 fold enrichment (6-mer frequency, TF over GST control)	1.02 fold enrichment (6-mer frequency, TF over GST control)
TCACTC	1.27 fold enrichment (6-mer frequency, TF over GST control)	1.16 fold enrichment (6-mer frequency, TF over GST control)	1.23 fold enrichment (6-mer frequency, TF over GST control)	1.12 fold enrichment (6-mer frequency, TF over GST control)	1.2 fold enrichment (6-mer frequency, TF over GST control)	1.1 fold enrichment (6-mer frequency, TF over GST control)	1.22 fold enrichment (6-mer frequency, TF over GST control)	1.19 fold enrichment (6-mer frequency, TF over GST control)
GCATTT	1.31 fold enrichment (6-mer frequency, TF over GST control)	1.35 fold enrichment (6-mer frequency, TF over GST control)	1.34 fold enrichment (6-mer frequency, TF over GST control)	1.36 fold enrichment (6-mer frequency, TF over GST control)	1.31 fold enrichment (6-mer frequency, TF over GST control)	1.4 fold enrichment (6-mer frequency, TF over GST control)	1.36 fold enrichment (6-mer frequency, TF over GST control)	1.39 fold enrichment (6-mer frequency, TF over GST control)
GTTCTG	1.12 fold enrichment (6-mer frequency, TF over GST control)	1.23 fold enrichment (6-mer frequency, TF over GST control)	1.05 fold enrichment (6-mer frequency, TF over GST control)	1 fold enrichment (6-mer frequency, TF over GST control)	1.07 fold enrichment (6-mer frequency, TF over GST control)	1.1 fold enrichment (6-mer frequency, TF over GST control)	1.13 fold enrichment (6-mer frequency, TF over GST control)	1.1 fold enrichment (6-mer frequency, TF over GST control)
TCGCCT	1.27 fold enrichment (6-mer frequency, TF over GST control)	1.23 fold enrichment (6-mer frequency, TF over GST control)	1.24 fold enrichment (6-mer frequency, TF over GST control)	1.13 fold enrichment (6-mer frequency, TF over GST control)	1.15 fold enrichment (6-mer frequency, TF over GST control)	1.33 fold enrichment (6-mer frequency, TF over GST control)	1.22 fold enrichment (6-mer frequency, TF over GST control)	1.32 fold enrichment (6-mer frequency, TF over GST control)
TCTGGC	1.31 fold enrichment (6-mer frequency, TF over GST control)	1.11 fold enrichment (6-mer frequency, TF over GST control)	1.21 fold enrichment (6-mer frequency, TF over GST control)	1.15 fold enrichment (6-mer frequency, TF over GST control)	1.24 fold enrichment (6-mer frequency, TF over GST control)	1.08 fold enrichment (6-mer frequency, TF over GST control)	1.06 fold enrichment (6-mer frequency, TF over GST control)	1.19 fold enrichment (6-mer frequency, TF over GST control)
